# According to the supplement of paper PMC6555819:
# Columns and labels:
# Test in all cases: PBM binding z-score (relative to random genomic background probes); higher = stronger binding; sequences stand for … in GC…GCGATTGACAGCGTAGAATGAAGG
# [1] = system: FXR:RXRa (NR concentration 270 nM, RXRa partner concentration 90 nM)
# Summary of the method: (§1)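 Binding z-scores were set against random background probes. The data came from custom Agilent 4×180K protein-binding microarrays carrying double-stranded probes with 34-nt variable regions, incubated 1 h with ligand-free nuclear receptor dimers. Partner-specific antibodies detected binding, and scanned fluorescence was regression-normalized.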
# [2] = system: LXRa:RXRa (NR concentration 270 nM, RXRa partner concentration 90 nM)
# Summary of the method: as §1
# [3] = system: LXRa homodimer (NR concentration 270 nM)
# Summary of the method: as §1
# [4] = system: LXRb:RXRa (NR concentration 270 nM, RXRa partner concentration 90 nM)
# Summary of the method: as §1
# [5] = system: LXRb homodimer (NR concentration 270 nM)
# Summary of the method: as §1
# [6] = system: PPARa:RXRa (NR concentration 270 nM, RXRa partner concentration 90 nM)
# Summary of the method: as §1
# [7] = system: PPARg:RXRa (NR concentration 180 nM, RXRa partner concentration 90 nM)
# Summary of the method: as §1
# [8] = system: PPARg:RXRa 270nM:90nM, anti-RXR (NR concentration 270 nM, RXRa partner concentration 90 nM)
# Summary of the method: as §1
# [9] = system: PPARg:RXRa 30nM:10nM, anti-RXR (NR concentration 30 nM, RXRa partner concentration 10 nM)
# Summary of the method: as §1
# [10] = system: PPARg:RXRa 90nM:30nM, anti-RXR (NR concentration 90 nM, RXRa partner concentration 30 nM)
# Summary of the method: as §1
# [11] = system: PPARg:RXRa DBDmut IVT, anti-RXR (DBD mutation: RXRa K156A/R161A, NR concentration 270 nM, RXRa partner concentration 90 nM)
# Summary of the method: as §1
# [12] = system: PPARg:RXRa IVT, anti-PPARg (NR concentration 270 nM, RXRa partner concentration 90 nM)
# Summary of the method: as §1
# [13] = system: PPARg DBDmut:RXRa IVT, anti-PPARg (DBD mutation: PPARg1 K132A/R137A, NR concentration 270 nM, RXRa partner concentration 90 nM)
# Summary of the method: as §1
# [14] = system: PPARg DBDmut IVT, anti-PPARg (DBD mutation: PPARg1 K132A/R137A, NR concentration 270 nM)
# Summary of the method: as §1
# [15] = system: PPARg homodimer (NR concentration 180 nM)
# Summary of the method: as §1
# [16] = system: PXR:RXRa (NR concentration 270 nM, RXRa partner concentration 90 nM)
# Summary of the method: as §1
# [17] = system: PXR homodimer (NR concentration 270 nM)
# Summary of the method: as §1
# [18] = system: RARa:RXR (NR concentration 270 nM, RXRa partner concentration 90 nM)
# Summary of the method: as §1
# [19] = system: RARa homodimer (NR concentration 270 nM)
# Summary of the method: as §1
# [20] = system: RARb:RXRa (NR concentration 270 nM, RXRa partner concentration 90 nM)
# Summary of the method: as §1
Sequence,PBM binding z-score [1],PBM binding z-score [2],PBM binding z-score [3],PBM binding z-score [4],PBM binding z-score [5],PBM binding z-score [6],PBM binding z-score [7],PBM binding z-score [8],PBM binding z-score [9],PBM binding z-score [10],PBM binding z-score [11],PBM binding z-score [12],PBM binding z-score [13],PBM binding z-score [14],PBM binding z-score [15],PBM binding z-score [16],PBM binding z-score [17],PBM binding z-score [18],PBM binding z-score [19],PBM binding z-score [20]
GCATAGAGGTAATACAAGGTGAAAGTCCGATTGT,1.25,3.39,-0.00697,1.1,-0.79,1.51,0.691,0.857,0.448,0.729,1.06,1.35,0.658,0.616,0.00249,1.03,-0.217,1.18,0.413,0.751
CGTCCAAGGTCAATGGTAGGTCAGTGAAAGCATT,6.69,5.38,2.66,4.27,0.432,5.14,3.76,4.73,1.28,3.54,3.32,3.95,-0.0725,-0.844,5.44,4.84,1.79,5.88,1.16,5.37
CCGACTGGGGCATAGGTTACCATACTCAGTACGA,-0.122,-0.0807,-0.232,0.581,-1.1,3.58,8.18,7.34,6.9,7.37,2.91,4.3,-0.132,-0.537,0.866,0.141,-0.441,0.637,-0.24,0.735
CCGACTGGGGCAAGGTTATCATAACGCACAGCCA,0.246,0.372,-0.203,0.586,-1.17,1.56,2.69,3.04,0.861,2.36,3.18,3.27,-0.411,-0.512,0.593,0.253,-0.27,0.986,-0.0927,1.5
GATACACGGTCAGCTAGAGGCCAGAGTATGGAAA,-0.145,-0.145,-0.281,-0.57,-0.753,-0.296,0.351,-0.323,-0.383,-0.205,-0.219,0.135,-0.178,-0.554,0.453,-0.394,-0.5,0.205,-0.0449,2.51
ATCTCTAGGTAAAAGTTCAGTGGATCCCGAGGAT,1.06,1.66,1.37,1.03,1.11,4.09,7.94,7.5,7.58,8.5,2.25,3.58,1.28,1.66,1.32,2.05,1.71,1.76,1.18,2.41
CGAACGAGGGCAGGAGTTGATAGCAAATGCCGAT,-0.327,-0.217,-0.463,-0.569,-1,0.441,1.17,1.46,-0.21,1.07,1.98,1.44,-0.723,-0.762,-0.323,-0.216,-0.229,-0.159,-0.0684,1.8
GGAACGAGGGCATTCGACTTGATAGCATGGCGAT,0.596,0.173,-0.634,-0.0929,-0.467,1.41,1.14,0.717,-0.0237,0.28,2.67,2.21,0.442,0.0396,-0.0413,0.499,0.283,-0.119,-0.012,1.6
CGTAGCAGGCCAATCTGGGTCACTCAAGGCTTGA,0.309,0.88,-0.711,0.262,-0.737,2.6,2.21,2.03,-0.188,1.08,4.39,5.41,0.0881,-0.653,0.384,1.07,-0.642,1.47,-0.582,1.48
CAAACAGGGTCAGCTAGGCCAGAGTAGGGACGGC,4.65,2.73,-0.316,2.21,0.0212,4.47,3.5,3.57,0.838,2.35,2.12,2.9,0.368,0.041,1.74,2.42,0.185,3.18,0.11,3.96
AGTCAAAGTCCACTAGGTAACGTAAGATTCAGCT,-0.195,-0.249,-0.162,-0.0956,0.0347,0.0628,0.58,0.278,0.0579,0.146,1.22,1.83,0.418,0.228,0.527,-0.372,0.0413,-0.205,0.764,1.44
CCTTACGGGTCAAGGTTATAACACGGGTGGTACG,5.53,3.71,0.233,3.44,0.254,5.22,4.63,4.8,2.22,3.94,2.12,3.6,0.305,-0.192,2.04,3.52,0.548,4.5,0.85,4.24
CCTATTAGTTGACCATAAGGGCAAACGAAGCTCG,1.04,0.336,0.545,0.644,0.599,0.695,0.426,0.45,0.0598,0.284,0.266,0.555,0.151,0.588,1.58,0.75,0.863,1.02,1.31,1.52
TCTCGGAGGACACGAAAGATCAGAGCTCGACATC,-0.277,0.0528,-0.431,-0.144,-0.969,0.328,0.493,0.915,2.54,1.17,1.5,0.155,-0.549,-1.75,-1.47,-0.243,-0.552,-0.0104,-0.742,1.17
TGAATGATGTTAAAGATCAGGGAACGTGGCGTCG,0.0753,0.0362,-0.207,-0.167,0.281,0.925,1.32,2.98,1.82,2.49,-0.672,0.00051,0.678,0.88,0.216,-0.226,0.0908,-0.242,0.502,-0.0162
TCGTATAGGTAAACAGGTGAAAGTCCGTAAGTTA,1.19,0.963,0.191,0.852,0.0957,1.95,1.46,2.64,2.92,2.76,2.73,2.33,0.663,0.619,1.46,0.831,0.735,1.22,1.47,0.797
CGTCCAAGTTCAAGGTAACGTAACAGAAAGCAGC,2.88,2.37,0.562,1.53,0.319,2.68,1.17,1.4,0.382,1.04,0.65,0.654,0.76,0.315,1.63,2.73,1.61,1.95,0.657,3.36
CCTGCTAGATCATGGTCAGCTAATCTACAGTATG,-0.747,-0.678,-0.68,-0.476,-0.922,-0.672,0.0409,-0.513,-0.306,-0.269,0.393,-0.546,-0.661,-0.698,-0.74,-0.448,-0.524,-0.328,-0.726,-0.0385
CCTACTGGGCCATTCAGAGATCATTGATCATATG,-0.238,-0.231,-0.224,-0.409,-0.653,0.219,0.557,0.204,-0.621,-0.372,4.48,3.51,0.0285,0.282,-0.3,-0.546,-0.622,-0.523,0.13,0.0331
CGAACTAGGCCAGAACAGGACAGTGAAGGATGAT,-0.345,-0.433,-0.144,-0.816,-0.951,0.499,1.22,0.225,0.233,0.37,3.99,3.44,0.251,0.0234,0.0323,-0.123,-0.145,0.379,0.0972,0.171
ATCGAAAGGTCGAGGTTAGTATAGAGAAAGGGAA,3.77,3.57,0.422,2.93,0.526,4.48,3.03,3.6,1.65,2.68,0.147,1.68,0.823,1.11,3.22,2.65,0.569,3.81,1.39,4.09
ACTTACGGGCCAACGAGGTTATAGCACGCGTATA,0.283,0.557,-0.119,0.645,-0.0337,1.16,0.891,0.372,0.0261,0.602,0.992,0.418,0.118,0.119,0.076,1,0.334,1.16,0.0529,1.05
CCTAGCAGGCCAATCTCGGTCACTCAAGGCTTGA,0.604,2.68,0.339,-0.0855,-0.585,0.406,-0.312,-0.384,-1.26,-0.439,1.96,1.29,-0.633,-1.57,0.0271,-0.17,-0.412,0.0359,-0.713,1.34
GTAACGAGGGCAAAGTTGATAGCATCTGTCGACG,1.48,1.29,-0.238,1.17,0.169,4.2,7.58,7.24,6.77,7.65,4.16,4.69,0.947,0.296,0.574,1.36,0.402,1.77,0.268,2.36
CAACCAAGGTGAACAAGGTCGTTGATTACTATTC,1.58,1.48,0.275,2.09,-0.212,2.67,1.33,1.41,0.118,0.789,2.56,3.05,0.422,0.588,0.973,2.8,1.68,2.42,0.281,2.29
GCGACTGGGGCATCAGCAGGTGACCATAACTTAA,-0.501,-0.679,-0.385,0.223,-1.22,0.831,0.922,0.832,-0.507,-0.0151,4.17,3.33,-0.697,-0.862,0.0227,-0.51,-0.76,-0.136,-0.252,0.702
TCGAGTAGGTTACGGGCATTCAGAATGGCGTCGA,0.0323,0.894,-0.574,-0.0129,-1.41,1.33,1.14,1.54,0.893,1.06,3.6,3.2,-0.359,-0.95,-0.405,0.127,-0.967,0.109,-1.16,1.29
GATACAGGGTCGAGGCCAGAGTACGCGTATTGAT,0.882,0.531,-0.581,0.3,-1.21,1.99,1.21,0.874,0.198,0.515,-0.175,0.711,-0.769,-0.92,0.109,0.68,-0.735,1.37,-0.498,1.91
